High-throughput results: PubChem BioAssay, The Scripps Research Institute Molecular Screening Center
Hits are enriched below; roughly 3.5% of the tested compounds scored in any of these assays.
FBW7 act = activators of human E3 ligase FBW7; hit rate 0.13% among 650,000; Q969H0; normalized activity (activation), % at 26.1 µM; AlphaScreen FBW7–phospho-cyclin E peptide binding, activator screen; AID 1259310; in the data active = normalized activity above about 1.9%;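 note: purified mutant Fbw7 with reduced substrate affinity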
GPR151 ag = human GPR151 activation; PathHunter beta-arrestin GPR151 cells, luminescence; hit rate 1% among 650,000; activation, % at 11.2 µM; in the data active = activation above about 4.9%;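 note: 0% = median of compound wells and 100% = cells with positive control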
Target sequence (Q8TDV0 whole entry, looked up): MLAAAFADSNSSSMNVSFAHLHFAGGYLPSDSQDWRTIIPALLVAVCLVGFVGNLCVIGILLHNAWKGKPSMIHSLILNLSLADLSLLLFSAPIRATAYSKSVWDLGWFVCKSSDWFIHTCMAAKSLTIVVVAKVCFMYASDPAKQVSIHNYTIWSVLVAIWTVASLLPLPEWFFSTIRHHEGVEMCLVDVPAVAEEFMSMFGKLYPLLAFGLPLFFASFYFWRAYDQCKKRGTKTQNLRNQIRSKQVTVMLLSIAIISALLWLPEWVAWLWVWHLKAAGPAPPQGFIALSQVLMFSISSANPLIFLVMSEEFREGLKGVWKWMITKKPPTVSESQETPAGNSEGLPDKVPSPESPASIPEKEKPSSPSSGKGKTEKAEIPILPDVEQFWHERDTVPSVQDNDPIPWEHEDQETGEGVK
MITF inh = human MITF inhibition, primary screen; inhibition, % at 2.6 µM; hit rate 0.91% among 650,000; AlphaScreen MITF homodimerization, bead proximity signal; in the data active = inhibition above about 50%;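 note: 0% = vehicle wells with protein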
TEAD-YAP inh = TEAD-YAP interaction inhibition; AID 1259422; hit rate 1.4% among 640,000; HEK-TIYL cells, TEAD-Gal4/YAP UAS-luciferase luminescence; inhibition, % at 9.12 µM; in the data active = inhibition above about 32%;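 note: 0% = median of test compound wells and 100% = reference inhibitor wells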
GPR151 confirm = confirmation of human GPR151 activators | shares compounds with GPR151 ag | GPR151 PathHunter beta-arrestin cells, luminescence, 90 min; % of EA-reagent control over plate median | activation, % at 11.2 µM | 6,700 tested, under 10 active | AID 1508609;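 active = mean percent activation across replicates above the confirmation screen cutoff of 4.91%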
GPR119 counter = counter-screen for GPR151 activators: effect on human GPR119. shares compounds with GPR151 ag. GPR119 PathHunter beta-arrestin cells, luminescence, 90 min; 0 = compound-well median, 100 = enzyme-acceptor control. activation, % at 11.2 µM. hit rate 0.3% among 6,700. AID 1508611;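 active = mean percent activation in the counterscreen above 29.09%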;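 note: counterscreen on off-target GPR119 to flag nonselective hits from the GPR151 activator screen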
Numbers without * were called inactive.

`C=CCOc1ccc(/C=N/NS(=O)(=O)c2ccc(Cl)cc2)cc1` gave FBW7 act 0, GPR151 ag 2, MITF inh -10 and TEAD-YAP inh 2.
Screening Cc1cc(-n2c(SCc3ccccc3)nc3ccsc3c2=O)ccc1Cl returned FBW7 act 0, GPR151 ag 5.6*, MITF inh 1, TEAD-YAP inh -7, GPR151 confirm 1 and GPR119 counter 8.
Screening C/C=C/c1ccc(OCCCCNCCN(C)C)c(OC)c1 returned FBW7 act 0, GPR151 ag 0, MITF inh -34 and TEAD-YAP inh 0.
Screening O=C(NCc1cccnc1)c1cccc(Nc2ccc3ncccc3c2)n1 returned FBW7 act 0, GPR151 ag 5.3*, MITF inh -4, TEAD-YAP inh 2, GPR151 confirm 0 and GPR119 counter 1.
`O=S(=O)(Nc1cccc(N2CCC(NCCn3ccnc3)CC2)c1)c1ccc(F)cc1` gave FBW7 act 0, GPR151 ag 0, MITF inh -2 and TEAD-YAP inh 6.
Screening Nc1nc2ccc(OC(F)(F)F)cc2s1 returned FBW7 act 0, GPR151 ag -2, MITF inh -8 and TEAD-YAP inh -18.
`COc1ccc(OC)c(C(=O)COC(=O)CCC(=O)c2cccs2)c1` gave FBW7 act 0, GPR151 ag 1, MITF inh -15 and TEAD-YAP inh -8.
O=C(Cn1cnc([N+](=O)[O-])n1)Nc1ccc(Cl)cc1 was read as FBW7 act 0, GPR151 ag -1, MITF inh -6 and TEAD-YAP inh -1.
`C/C(CC(=O)Nc1ccc2c(c1)OCCO2)=N\NC(=O)C(=O)Nc1ccc(C)cc1` gave FBW7 act 0, GPR151 ag 7.0*, MITF inh 1, TEAD-YAP inh -5, GPR151 confirm 0 and GPR119 counter 5.
Screening COc1ccc(CCNc2nc(Nc3ccc(-n4ccnc4)cc3)ncc2C)cc1 returned FBW7 act 1, GPR151 ag 4.9*, MITF inh 7, TEAD-YAP inh 18, GPR151 confirm 0 and GPR119 counter -8.
`CC(=O)Nc1ccc(Nc2cc(N3CCCC3CO)ncn2)cc1` (stereo unspecified) gave FBW7 act 0, GPR151 ag 5.2*, MITF inh -2, TEAD-YAP inh -19, GPR151 confirm 1 and GPR119 counter -9.
Screening Cc1cc(C)n(CC(C)N2CCC(n3nccc3NC(=O)CCCc3ccccc3)CC2)n1 (stereo unspecified) returned FBW7 act 0, GPR151 ag 7.2*, MITF inh 11, TEAD-YAP inh 1, GPR151 confirm 1 and GPR119 counter -15.
Screening CCCNC(=O)CSc1nccn1Cc1ccc(F)cc1 returned FBW7 act 0, GPR151 ag 5.7*, MITF inh -10, TEAD-YAP inh -4, GPR151 confirm 1 and GPR119 counter 11.
Screening CC/C(=N/NC(=O)c1nc2nc(C)cc(C)n2n1)c1ccccc1 returned FBW7 act 0, GPR151 ag -1, MITF inh 9 and TEAD-YAP inh -7.
For COc1cc(Nc2ncc(C(=O)NCc3ccccc3)s2)cc(OC)c1OC the results were FBW7 act 0, GPR151 ag 6.1*, MITF inh 9, TEAD-YAP inh -21, GPR151 confirm 0 and GPR119 counter 3.
For CC(=O)n1cc(/C=c2\sc3nc4cc(C)c(C)cc4n3c2=O)c(-c2ccc(F)cc2)n1 the results were FBW7 act 0, GPR151 ag 6.1*, MITF inh -12, TEAD-YAP inh -7, GPR151 confirm 1 and GPR119 counter -7.
Screening Cc1ccc(NC(=O)c2ccc([N+](=O)[O-])cc2C(=O)O)cc1 returned FBW7 act 0, GPR151 ag 3, MITF inh 7 and TEAD-YAP inh -2.
For O=c1[nH]c2sc3c(c2c(=O)n1-c1ccccc1)CCCC3 the results were FBW7 act 0, GPR151 ag 0, MITF inh 3 and TEAD-YAP inh 6.
Cc1ccc(-c2nnc(N)s2)cc1C was read as FBW7 act 0, GPR151 ag 5.6*, MITF inh 1, TEAD-YAP inh -33, GPR151 confirm -1 and GPR119 counter 1.
CCOC(=O)C1CCN(C(=O)/C=C/c2cccc([N+](=O)[O-])c2)CC1 was read as FBW7 act 0, GPR151 ag 6.6*, MITF inh 0, TEAD-YAP inh -7, GPR151 confirm 0 and GPR119 counter 1.
COc1cc2c(cc1OC)C(COc1ccccc1OC)N(C(=O)c1cc(OC)c(OC)c(OC)c1)CC2 (stereo unspecified) was read as FBW7 act 0, GPR151 ag 2, MITF inh -1 and TEAD-YAP inh -5.
O=C(CCc1nnc(CCc2c[nH]c3ccccc23)o1)N1CCN(CC2CC2)CC1 was read as FBW7 act 0, GPR151 ag 0, MITF inh -7 and TEAD-YAP inh 7.
Screening C=CSc1sc(Cl)c(N2CCOCC2)c1[N+](=O)[O-] returned FBW7 act 0, GPR151 ag -1, MITF inh 23 and TEAD-YAP inh 5.
Screening O=C(COC(=O)c1ccccc1OC(F)F)NC(=O)NCc1ccco1 returned FBW7 act 0, GPR151 ag 1, MITF inh 23 and TEAD-YAP inh 1.
Screening CCOc1ccc(N(C(C)C(=O)Nc2ccc(Cl)cc2C)S(C)(=O)=O)cc1 (stereo unspecified) returned FBW7 act 1, GPR151 ag 1, MITF inh 10 and TEAD-YAP inh 6.
`N#Cc1c(SCC(=O)O)nc(N2CCCCC2)c2c1CCCC2` gave FBW7 act 0, GPR151 ag 0, MITF inh -1 and TEAD-YAP inh 5.
O=C(NCCCO)c1cccc([N+](=O)[O-])c1 was read as FBW7 act 0, GPR151 ag 5.1*, MITF inh 1, TEAD-YAP inh -1, GPR151 confirm 0 and GPR119 counter 6.
Screening CCN1C(=O)N[C@H](c2ccc(Br)cc2)C(C(=O)OC)=C1C returned FBW7 act 0, GPR151 ag 0 and MITF inh 19.
Screening COc1cc(CN2CCN(S(=O)(=O)c3ccc([N+](=O)[O-])cc3)CC2)cc(OC)c1OC returned FBW7 act 0, GPR151 ag 0, MITF inh 34 and TEAD-YAP inh -6.
`COC(=O)c1cc(S(=O)(=O)NCCc2ccccc2)c[nH]1` gave FBW7 act 1, GPR151 ag 1, MITF inh 14 and TEAD-YAP inh 10.
